Only some compounds are listed: those with a hit (about 4% of all), similar ones and a draw of the others.
TROY signal inh – blocks TROY-dependent signaling in reporter cells | Q293 LMP1-TROYcd NF-kB luciferase reporter, 4 h | inhibition, % at 10 µM | hit rate 0.98% among 360,000 | AID 1347056;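 active means compounds whose plate-normalised and pattern-corrected inhibition of the luciferase reporter signal at the single screening dose is 50% or more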
TWEAK Fn14 block – inhibitors of TWEAK-Fn14 interaction signaling; TWEAK-stimulated Fn14 reporter cells, luciferase luminescence, 8 h; hit rate 2% among 360,000; inhibition, % at 10 µM; AID 1159606; in the data active means inhibition above about 50%
HIF-2a block – blocks HIF-2a reporter activity | 786-0 RCC cells HIF-2a reporter, luciferase luminescence, overnight | inhibition, % at 18.8 µM | hit rate 0.72% among 360,000 | AID 624352;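 active means inhibition of the luminescence signal of 40% or more relative to plate controls, in a single-dose primary screen at 18.75 µM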
KKLEB tox – counter-screen for CF NF-kB inhibitors: cytotoxicity; activity change (cytotoxicity), % at 5 µM; AID 602141; hit rate 0.36% among 360,000; KKLEB CF airway cells viability, ATPlite luminescence, overnight; hits give low values; cells stimulated with P. aeruginosa culture filtrate;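 active means corrected activity change at or below -50% at 5 µM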
CF NFkB inh – blocks PAF-induced NF-kB reporter in cystic fibrosis cells. KKLEB NF-kB-GFP reporter, GFP fluorescence overnight. inhibition, % at 5 µM. hit rate 0.86% among 360,000. AID 588850;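 active means at least 50% inhibition at 5 µM, scaled per plate between neutral and stimulator controls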;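 further: PAF is a Pseudomonas aeruginosa culture filtrate used as stimulus; plate controls were PAF-stimulated DMSO wells for no effect and unstimulated DMSO wells for full effect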
Peg3 promoter – Peg3 promoter activity inhibition. HeLa PEG-Prom luciferase reporter, luminescence, overnight. inhibition, % at 20 µM. hit rate 1.7% among 360,000. AID 588405;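 active means inhibition of at least 50% at 20 µM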
CF NFkB conf – confirmation of cystic fibrosis induced NF-kB inhibitors; shares compounds with CF NFkB inh; KKLEB CF airway cells, PAF-induced NF-kB-GFP fluorescence, overnight; inhibition, % at 5 µM; hit rate 64% among 1,300; AID 602472; in the data active means inhibition above about 40%;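 further: stimulus PAF is a Pseudomonas aeruginosa filtrate and not platelet activating factor; plate controls were DMSO wells with stimulus for no effect and unstimulated DMSO wells for full effect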
Mdm2 MdmX conf – confirmation of inhibitors of human Mdm2/MdmX interaction, set 2. shares compounds with HIF-2a block. hit rate 99% among 740. AID 504601. SaOS-2 split-luciferase Mdm2/MdmX complementation, luminescence. inhibition, % at 8 µM;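 active means mean inhibition of the luminescence signal across two replicates at or above 26 percent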
Target sequence (O15151 whole entry, looked up): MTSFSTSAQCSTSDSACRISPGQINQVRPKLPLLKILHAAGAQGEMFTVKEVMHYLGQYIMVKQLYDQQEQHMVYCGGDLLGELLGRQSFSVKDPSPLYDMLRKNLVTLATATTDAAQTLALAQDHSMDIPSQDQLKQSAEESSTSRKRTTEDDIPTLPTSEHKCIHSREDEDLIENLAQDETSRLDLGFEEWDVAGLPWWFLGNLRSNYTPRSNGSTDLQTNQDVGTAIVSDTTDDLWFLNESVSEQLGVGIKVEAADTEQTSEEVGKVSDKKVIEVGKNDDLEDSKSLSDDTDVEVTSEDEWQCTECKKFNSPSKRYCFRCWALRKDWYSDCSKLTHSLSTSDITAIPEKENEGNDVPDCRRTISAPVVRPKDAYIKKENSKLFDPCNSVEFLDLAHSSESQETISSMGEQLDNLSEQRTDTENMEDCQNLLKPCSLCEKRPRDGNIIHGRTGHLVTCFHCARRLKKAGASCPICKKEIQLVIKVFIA
Target sequence (Q00987 whole entry, looked up): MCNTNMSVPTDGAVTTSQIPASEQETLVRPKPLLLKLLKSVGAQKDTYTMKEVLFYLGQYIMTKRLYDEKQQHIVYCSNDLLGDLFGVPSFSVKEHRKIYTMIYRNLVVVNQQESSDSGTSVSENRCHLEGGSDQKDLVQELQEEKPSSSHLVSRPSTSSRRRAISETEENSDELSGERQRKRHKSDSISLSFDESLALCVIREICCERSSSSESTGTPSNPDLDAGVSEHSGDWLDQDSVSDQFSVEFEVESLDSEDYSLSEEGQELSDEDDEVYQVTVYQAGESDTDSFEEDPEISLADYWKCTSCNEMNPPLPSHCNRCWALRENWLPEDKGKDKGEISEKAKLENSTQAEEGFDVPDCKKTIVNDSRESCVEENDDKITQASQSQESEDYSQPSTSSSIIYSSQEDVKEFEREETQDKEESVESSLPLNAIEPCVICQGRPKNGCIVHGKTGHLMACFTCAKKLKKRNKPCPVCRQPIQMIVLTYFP
HIF-2a inh conf – HIF-2a inhibition, single concentration confirmation; inhibition, % at 18.8 µM; hit rate 56% among 1,800; shares compounds with HIF-2a block; 786-0 RCC cells, HIF-2a luciferase reporter luminescence, overnight;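 active means mean inhibition across four replicates of at least 40 percent at the single tested concentration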
HIF-1a cs – inhibits HIF-1a reporter, a counter-screen for HIF-2a inhibitors | inhibition, % at 18.8 µM | shares compounds with HIF-2a block | hit rate 72% among 1,800 | AID 651589 | MiaPaCa-2 HIF-1a luciferase reporter, desferoxamine, overnight;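 active means mean inhibition of the reporter signal across four replicates at the single tested dose of 50% or more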
* hit, by the source's call; x = not tested or not shown.

SMILES	TROY signal inh	TWEAK Fn14 block	HIF-2a block	KKLEB tox	CF NFkB inh	Peg3 promoter	CF NFkB conf	HIF-2a inh conf	HIF-1a cs	others
CCOC(=O)c1sc2nc(N3CCOCC3)c3c(c2c1N)CC(C(C)C)OC3 (centres undefined)	-7	-27	-6	13	-10	18	x	x	x
c1ccc2c(-c3cncc4ccccc34)cncc2c1	34	54*	35	-32	76*	20	43*	x	x
CCCCN(CCCC)c1ncnc2nc[nH]c12	33	59*	34	-19	53*	6	70*	x	x
O=C(Cn1ncc(Cl)c(Cl)c1=O)c1ccc2c(c1)OCCO2	23	101*	81*	-38	79*	90*	-2	40	103*	Mdm2 MdmX conf=103*
Cc1cccc(OCC(=O)Nc2c3c(nn2C(C)(C)C)CS(=O)(=O)C3)c1	16	4	9	10	18	4	x	x	x
COc1ccc(C(CNC(=O)c2ccc(-c3ccccc3)cc2)N(C)C)cc1OC (centres undefined)	0	-1	-16	-11	14	12	x	x	x
CCc1cc(SC#N)cc(C)c1NC(=O)CCl	9	26	46*	-48	66*	-87	54*	47*	62*
CCN(c1ccc(NC(=O)COC(=O)C(C)N=C2NS(=O)(=O)c3ccccc32)cc1)C(C)C (centres undefined)	3	5	-14	-14	33	-6	x	x	x
Cc1nn(-c2ccccc2)c(N2CCCC2)c1/C=N/NC(=O)c1cc(-c2cccs2)nc2ccccc12	13	36	21	-14	22	36	x	x	x
CCc1nc2ccc(C(=O)N3CCN(C)CC3)cn2c1N(C)CCC(C)C	-2	-9	-10	1	-14	-5	x	x	x
FC(F)(F)c1nnc2c(Sc3ccc(Cl)cc3)nc3ccccc3n12	-52	61*	41*	-17	104*	67*	101*	10	46
Cc1cc(C)c2c(N)c(C(=O)c3ccccc3)sc2n1	-41	-24	-61	6	-41	-21	x	x	x
CC1CCC/C=C/C(=O)c2c(O)cc(O)cc2CC(=O)O1 (centres undefined)	43	94*	91*	-5	82*	106*	36	80*	102*	Mdm2 MdmX conf=103*
COc1ccc(CCNC(=O)c2ccc(OCC(=O)N3CCOCC3)c(OC)c2)cc1OC	-20	-16	9	3	-8	28	x	x	x
COc1ccc(/C=C2\CCc3ccccc3C2=O)cc1OC	-45	14	-152	-15	26	-153	x	x	x
CNS(=O)(=O)c1ccc(C(=O)NCC(=O)NC(C)c2cccs2)cc1 (centres undefined)	1	22	7	0	6	-4	x	x	x
O=C1C=CC2C3C(=O)N(c4ccccc4)C(=O)C3C1N2Cc1ccccc1 (centres undefined)	55*	95*	86*	-17	80*	102*	-178	98*	104*
Cn1c(Sc2ccc(Cl)cc2)c(C=O)c2ccccc21	55*	80*	26	-29	76*	54*	81*	x	x	Mdm2 MdmX conf=92*
CCC(=O)c1ccc2c(c1)OCCO2	-8	5	-18	1	25	-1	x	x	x
COc1cc(C2Nc3ccccc3C(=O)N2c2ccccc2OC)ccc1O (centres undefined)	1	1	-13	-1	-2	-25	x	x	x
COC(=O)C1=C(C(=O)OC)[C@@H]2N(Cc3ccccc3)c3ccccc3[C@@]23C[C@@H](C(=O)OC)N(C(=O)c2ccc(Br)cc2)C3=N1	10	54*	2	-24	69*	84*	78*	x	x	Mdm2 MdmX conf=98*
Cc1ccc(NC(=O)c2nc[nH]c2C(=O)NCCCCCCNC(=O)c2[nH]cnc2C(=O)Nc2ccc(C)cc2)cc1	-11	13	1	4	4	46	x	x	x
CS(=O)(=O)c1ccc(C(=O)OCC(=O)NC23CC4CC(CC(C4)C2)C3)cc1[N+](=O)[O-]	73*	102*	92*	-16	61*	100*	35	64*	94*
COC(=O)c1sc(NC(=O)CN2CCN(c3cccc(Cl)c3)CC2)c(C(=O)OC)c1C	21	-5	6	-2	-3	3	x	x	x
CC[C@H](C)[C@H](NC(=O)c1ccc(Cl)cc1)C(=O)OCC(=O)c1c(N)n(C)c(=O)n(C)c1=O	-9	-11	3	1	15	-3	x	x	x
SMILES	TROY signal inh	TWEAK Fn14 block	HIF-2a block	KKLEB tox	CF NFkB inh	Peg3 promoter	CF NFkB conf	HIF-2a inh conf	HIF-1a cs	others
Cc1ccccc1S(=O)(=O)Cc1ccc(C(=O)N2CCN(c3cccc(C)c3C)CC2)o1	41	38	10	-24	68*	70*	63*	x	x
C/C(=N\NC(=O)c1ccn(C)n1)c1ccco1	-18	14	-115	7	2	-85	x	x	x
O=C(Nc1ccc2nc3n(c(=O)c2c1)CCCCC3)c1cc([N+](=O)[O-])ccc1F	85*	97*	46*	-46	71*	108*	12	20	105*
COc1ccc(Nc2cccccc2=O)cc1	-44	-9	-79	10	17	-123	x	x	x
CCOC(=O)C(=Cc1ccc(-n2cncn2)cc1)C(=O)OCC	63*	101*	94*	-8	75*	104*	22	90*	106*
O=C(CSc1ccccn1)Nc1nonc1[N+](=O)[O-]	68*	69*	47*	-15	88*	104*	1	23	-34
Cc1ccc(S(=O)(=O)CCC(=O)OCC(=O)Nc2ccc(N3CCOCC3)cc2)cc1	3	-1	22	-4	13	11	x	x	x
COc1cc(S(=O)(=O)Nc2ccccc2C(=O)N2CCCCC2)ccc1NC(C)=O	1	5	11	-9	5	16	x	x	x
CCCCn1nnnc1C1(C)CCC(=O)N1Cc1ccco1 (centres undefined)	-17	20	7	x	x	x	x	x	x
O=C(Nc1ccc(N2CCCC2)c(Cl)c1)c1ccc([N+](=O)[O-])o1	-36	26	84*	-46	70*	110*	-26	50*	107*
Cc1csc(SCC(=O)NC2CCS(=O)(=O)C2)n1 (centres undefined)	-9	7	14	1	-15	6	x	x	x
CCN(CC(=O)Nc1ccccc1C(F)(F)F)C(=O)c1ccccc1OCc1ccc(F)cc1	-12	-3	-3	-3	18	26	x	x	x
CC(=O)Nc1ccc(-c2ccnc3c2CC(C(=O)NCc2ccco2)O3)cc1 (centres undefined)	28	-8	27	-44	60*	-16	61*	x	x
